The record followed here is PubChem BioAssay (EPA / NIEHS).

In general, AC50 refers to the midpoint of the concentration-response curve, whichever way the signal moves.

Assay [1] can be described thus: ATG_XTT_Cytotoxicity: Cytotoxicity Assessment in the Attagene TRANS-FACTORIAL HepG2 Assay (AID 2283584). In outline: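 Viability endpoint from XTT after 24 h chemical exposure of reporter-transfected human HepG2 liver cells; signal loss fitted relative to DMSO negative control.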
In assay [2] the target is Cellular tumor antigen p53 (Homo sapiens) (UniProt P04637). Briefly: TOX21_p53_BLA_p3_ratio: Tox21 HCT-116 p53 Agonism Beta-lactamase Assay, Ratio, Phase 3 (AID 2283596). In short, it runs like this:
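HCT116 p53-bla cells (4000/well) given compound in DMSO (217-fold dilution) after 5 h, incubated 16 h at 37C. CCF4-AM substrate 2 h at room temperature; 460/530 nm emission ratio, gain fitted against DMSO.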

The nature of assay [3]: TOX21_p53_BLA_p4_viability: Viability Assessment in the Tox21 HCT-116 p53 Agonism Beta-lactamase Assay, Phase 4 (AID 2283597).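 Also: hits lower the luminescence signal meaning cytotoxicity.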 In outline: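 Following a 16 h exposure at 37C, the treated HCT116 wells were first read for the FRET ratio. They were then lysed with CellTiter-Glo, and ATP luminescence was recorded after 30 min at room temperature.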
A short description of assay [4]: TOX21_p53_BLA_p5_viability: Viability Assessment in the Tox21 HCT-116 p53 Agonism Beta-lactamase Assay, Phase 5 (AID 2283600). In outline: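 After the 460/530 nm beta-lactamase measurement, the wells received an ATP-detection luciferase reagent; signal was read 30 min later at RT. Compound treatment lasted 16 h on cells pre-incubated 5 h post-seeding.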
A short description of assay [5]: TOX21_p53_BLA_p2_viability: Viability Assessment in the Tox21 HCT-116 p53 Agonism Beta-lactamase Assay, Phase 2 (AID 2283591).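 Also: compound exposure lasted 16 h at 37 °C; actives lower the ATP signal meaning cytotoxicity.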 In short, it runs like this: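 Cytotoxicity readout: CellTiter-Glo ATP luminescence, 30 min at room temperature, after the beta-lactamase read. Cells were HCT116 exposed 16 h at 37C to compounds pin-transferred at 217-fold dilution from DMSO stocks.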

Assay [6] has as its target Cellular tumor antigen p53 (Homo sapiens) (UniProt P04637). Briefly: TOX21_p53_BLA_p2_ratio: Tox21 HCT-116 p53 Agonism Beta-lactamase Assay, Ratio, Phase 2 (AID 2283592). In outline:
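Gain-of-signal p53 agonism was scored from the beta-lactamase FRET ratio (460/530 nm, 405 nm excitation) in HCT116 cells treated 16 h at 37C, 5% CO2, with DMSO serving as negative control and baseline.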

Assay [7] in a line: TOX21_p53_BLA_p3_viability: Viability Assessment in the Tox21 HCT-116 p53 Agonism Beta-lactamase Assay, Phase 3 (AID 2283593).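 Also: cells exposed to compound for 16 h before reading.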 In short, it runs like this:
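Cellular ATP was quantified by CellTiter-Glo luminescence, read after 30 min at room temperature. Beforehand, HCT116 cells (4000/well) received compound 5 h post-seeding, 217-fold diluted from DMSO, then incubated 16 h at 37C.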

Assay [8] addresses Cellular tumor antigen p53 (Homo sapiens) (UniProt P04637). Nature of the assay: TOX21_p53_BLA_p5_ratio: Tox21 HCT-116 p53 Agonism Beta-lactamase Assay, Ratio, Phase 5 (AID 2283599). In outline:
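Beta-lactamase reporter ratio (blue 460 nm over green 530 nm, 405 nm excitation) after 2 h CCF4-AM loading, in HCT-116 cells exposed 16 h at 37 C to compounds pinned at 217-fold dilution. Increases relative to DMSO baseline scored.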

Assay [9] shares this target. Nature of the assay: TOX21_p53_BLA_p4_ratio: Tox21 HCT-116 p53 Agonism Beta-lactamase Assay, Ratio, Phase 4 (AID 2283601). In outline:
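Signal is the blue/green (460nm/530nm) ratio of cleaved versus uncleaved CCF4-AM substrate, read after 2 h substrate loading. Cells were HCT116 carrying the p53-responsive beta-lactamase reporter, dosed 16 h at 37C, 5% CO2; CellTiter-Glo measured in parallel.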

Inconclusive results are not listed. Active and inactive are the calls of the source. The calls were made as follows: active = hit-call score of the fitted dose curve at least 0.9, where 1 is the maximum; inconclusive = response in the unintended direction; inactive = score below 0.9.

Sequence of Cellular tumor antigen p53 (Homo sapiens) (P04637 whole entry, looked up): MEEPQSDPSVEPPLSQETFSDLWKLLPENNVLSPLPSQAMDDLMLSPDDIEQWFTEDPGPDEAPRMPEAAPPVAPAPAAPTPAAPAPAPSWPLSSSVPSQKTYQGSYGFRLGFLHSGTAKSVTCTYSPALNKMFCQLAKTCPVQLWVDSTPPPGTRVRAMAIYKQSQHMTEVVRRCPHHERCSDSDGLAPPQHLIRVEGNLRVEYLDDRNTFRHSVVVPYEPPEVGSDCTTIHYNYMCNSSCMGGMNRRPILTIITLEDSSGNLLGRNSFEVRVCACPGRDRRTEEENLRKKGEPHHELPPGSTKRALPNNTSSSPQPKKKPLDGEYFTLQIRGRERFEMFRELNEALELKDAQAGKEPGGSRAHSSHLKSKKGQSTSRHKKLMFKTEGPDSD

For `CCCCCCCCC=O`, the compound was called inactive in assay [1], in assay [2], in assay [3] and in [4].
As to `CC(C)OP(=O)(CP(=O)(OC(C)C)OC(C)C)OC(C)C`, the call in assay [5], in assay [6], in assay [7], in [2], in [8] and in [9] was inactive.
With `Cc1ccc(Nc2ccc(O)c3c2C(=O)c2ccccc2C3=O)cc1`, the call in [5], in assay [6], in [7], in assay [2], in assay [3] and in [8] was inactive.
As to `Cc1ccc(S)cc1`, the result in assay [5], in [6], in assay [7], in assay [2], in assay [8] and in [4] was inactive.
For `CCCCCCCCCCCCCC(=O)O`, the compound was called inactive in [5], in assay [6], in assay [7], in assay [2], in assay [3] and in assay [8]. The compound was classed as inactive in [4] and in [9].
Turning to `COc1ccc(Nc2ccccc2)c(C)c1`, the call in [5], in assay [6], in [7], in [2], in [3] and in [8] was inactive. For the same compound, the result in assay [4] was inactive.
Turning to `CC(=O)C(=O)O`, the call in assay [5], in [6], in assay [7], in assay [2], in assay [3] and in assay [8] was inactive. Moreover, the outcome in assay [4] and in assay [9] was inactive.
On to `OC1OC[C@@H](O)[C@H](O)[C@H]1O` (some centres undefined), for which the result in assay [5], in assay [6], in assay [7], in [2], in assay [8] and in [4] was inactive.
For the compound `CNC[C@H](O)c1cccc(O)c1`, the compound was classed as inactive in assay [5], in [6], in assay [7], in assay [2], in [3] and in assay [8]. The call in assay [4] and in [9] was inactive.
`CC(=O)O[C@]1(C(C)=O)CC[C@H]2[C@@H]3C[C@H](C)C4=CC(=O)CC[C@]4(C)[C@H]3CC[C@@]21C`: the compound was classed as inactive in assay [5], in assay [6], in assay [7], in assay [2], in assay [3] and in assay [8]. In addition, the outcome in assay [9] was inactive.
Consider `CC(=O)C(C)=O`, for which the compound was called inactive in assay [5], in [6], in assay [7], in assay [3], in [4] and in [9].
`CCCCNC(=O)NS(=O)(=O)c1ccc(C)cc1`: the outcome in assay [5], in assay [6], in assay [7], in [2], in [3] and in assay [8] was inactive. Moreover, the result in [4] and in [9] was inactive.
For the compound `CCCCCCCCCCC(CO)CCCCCCCC` (centres undefined), the result in assay [5], in assay [6], in assay [7], in [3] and in assay [4] was inactive.
Turning to `O=C(Nc1ccccc1)c1cc([N+](=O)[O-])ccc1Cl`, the result in assay [6], in assay [2], in [3], in assay [8] and in assay [9] was inactive.
As to `CC(=O)O[C@H](CC(=O)[O-])C[N+](C)(C)C`, the outcome in assay [6], in assay [7], in assay [2] and in [4] was inactive.
`C[C@H]1C[C@@H]2[C@H]([C@@H](O)C[C@@]3(C)[C@H]2CC[C@]3(O)C(=O)CO)[C@@]2(C)C=CC(=O)C=C12`: the outcome in assay [5], in assay [7], in assay [2], in assay [3] and in assay [9] was inactive.
Consider `CC(C)Oc1ccccc1O`, for which the outcome in assay [6], in assay [2], in [3], in [8], in [4] and in assay [9] was inactive.
Consider `O=S(=O)(O)c1ccc(O)c2ncccc12`, for which the compound was called inactive in assay [5], in assay [7], in [2], in assay [8], in [4] and in assay [9].
In the case of `OCC(CO)(CO)COCC(CO)(CO)CO`, the result in assay [7], in [3], in assay [8], in assay [4] and in [9] was inactive.
Consider `COC(C)CCO` (centres undefined), for which the call in assay [5], in [7] and in assay [2] was inactive.
Regarding `C=CCOC(=O)CCC1CCCCC1`, the result in assay [7], in assay [2], in assay [3], in assay [8] and in assay [9] was inactive.
Turning to `O=C(O)CCSCCC(=O)O`, the result in assay [6], in assay [2], in [3], in assay [8], in assay [4] and in assay [9] was inactive.
In the case of `CCCCCCOC(=O)CC`, the compound was classed as inactive in assay [5], in assay [6], in assay [2] and in [8].
For the compound `CC(C)(C)c1n[nH]c(=S)n(N)c1=O`, the outcome in [6], in assay [2], in assay [3] and in [8] was inactive.
For `CN1[C@@H]2CC(OC(=O)[C@H](CO)c3ccccc3)C[C@H]1[C@@H]1O[C@@H]12` (some centres undefined), the outcome in assay [6], in assay [7], in assay [2], in [3], in [8] and in assay [4] was inactive.
As to `CCC(C(=O)NC(N)=O)c1ccccc1` (centres undefined), the outcome in [5], in assay [6], in assay [2], in [8], in assay [4] and in [9] was inactive.
As to `CC(C)=CCCC(C)CC=O` (centres undefined), the result in assay [6], in [2] and in [8] was inactive.
With `Clc1ccc(Cl)c(Cl)c1Cl`, the outcome in assay [6], in [2], in assay [3], in assay [8] and in assay [4] was inactive. For the same compound, the AC50 in [9] is 0.436 nM (active).
For the compound `CC(CCO)CCc1ccccc1` (centres undefined), the result in [6], in assay [2], in assay [8] and in assay [9] was inactive.
Turning to `Cc1ncc([N+](=O)[O-])n1C`, the result in assay [6], in assay [7], in assay [2], in [3] and in assay [4] was inactive.
`CC(C)=CCO`: the outcome in [6], in assay [7], in [2], in assay [3] and in assay [8] was inactive.
As for `O=C(OCc1ccccc1)C(=O)OCc1ccccc1`, the result in assay [5], in [6], in assay [2], in assay [8] and in assay [9] was inactive.
In the case of `C=CC(C)(CCC=C(C)C)OC=O` (centres undefined), the compound was classed as inactive in assay [5], in assay [6], in assay [2] and in assay [9].
In the case of `CCCC1CCC(=O)O1` (centres undefined), the call in [5], in [6], in [2], in assay [3] and in assay [9] was inactive.
Regarding `Nc1ccc(S(=O)(=O)O)c(N)c1`, the outcome in assay [6], in [7], in [3], in [8], in assay [4] and in assay [9] was inactive.
As to `CC1CCC2CC1C2(C)C` (centres undefined), the outcome in [5], in assay [6], in assay [2], in assay [8] and in [4] was inactive.
For the compound `CCC(C)(O)CCC=C(C)C` (centres undefined), the result in assay [6], in assay [2], in assay [3], in [8], in assay [4] and in assay [9] was inactive.
In the case of `CCOC(=S)SSC(=S)OCC`, the outcome in assay [6], in [7], in assay [2], in [3], in assay [8] and in assay [4] was inactive. In assay [9], the outcome was inactive.
For `CCOc1ccccc1OCC`, the outcome in [5], in assay [6], in assay [2] and in assay [9] was inactive.
As to `CNCCO`, the outcome in assay [6], in assay [2] and in assay [3] was inactive.
In the case of `C=C[C@@H](C)CCC=C(C)C`, the result in assay [8], in [4] and in assay [9] was inactive.
`CC(C)c1ccc(C(C)C)cc1`: the result in assay [6], in assay [7], in [2], in [3], in assay [8] and in assay [9] was inactive.
`C=CC(C)(O)CCC=C(C)CCC=C(C)C` (centres undefined): the outcome in assay [6], in [2] and in [8] was inactive.
On to `C=C[Si](OCC)(OCC)OCC`, for which the outcome in assay [7] and in assay [9] was inactive.
As for `CCCCCOC(=O)CCC`, the result in assay [6], in assay [7], in assay [8], in assay [4] and in assay [9] was inactive.
Consider `ClCCCl`, for which the result in assay [6], in assay [7], in [2], in assay [3] and in [9] was inactive.
On to `CC(=O)Nc1ccccc1O`, for which the result in [5], in assay [6] and in assay [3] was inactive.
On to `CC(C#N)(CCC(=O)O)N=NC(C)(C#N)CCC(=O)O` (centres undefined), for which the outcome in [5], in assay [7], in [8], in [4] and in [9] was inactive.
Turning to `CN(C)CCCN`, the outcome in assay [5], in assay [6], in assay [2], in assay [3], in [8] and in assay [4] was inactive. Moreover, the outcome in [9] was inactive.
`Cc1ccccc1C=O`: the outcome in assay [5], in [7], in [2], in [3], in assay [8] and in assay [9] was inactive.
As to `CO[Si](CCCn1c(=O)n(CCC[Si](OC)(OC)OC)c(=O)n(CCC[Si](OC)(OC)OC)c1=O)(OC)OC`, the outcome in assay [6], in [7], in assay [3] and in [9] was inactive.
In the case of `CC(O)C(C)O` (centres undefined), the result in [6] and in assay [2] was inactive.
Regarding `CC(C)(C)NC(N)=O`, the result in assay [6], in [3], in assay [8], in assay [4] and in assay [9] was inactive.
